Assay [1] has as its target Luciferin 4-monooxygenase (Photinus pyralis) (UniProt P08659). Kind of assay: qHTS assay to identify small molecule inhibitors of firefly luciferase (AID 1224835). Further: nearly all actives have a fitted effect of over 25% in size. Further: potency means the concentration at half of the fitted maximal effect. The gist of the method:
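Inhibition of purified Photinus luciferase is measured by luminescence. Substrate levels (D-luciferin, ATP) sit at their KM values. Each compound is tested in a concentration series.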

The nature of assay [2]: qHTS assay to identify small molecule antagonists of the constitutive androstane receptor (CAR) signaling pathway - cell viability counter screen (AID 1224837). Further: nearly all actives have a fitted effect of over 45% in size. The method in brief: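 Fluorescence from CellTiter-Fluor served as the viability signal. Human hepatoma HepG2 cells stably bearing hCAR and CYP2B6-2.2kb received compound plus CITCO (50 nM final) for 23 hr.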
A short description of assay [3]: qHTS assay to identify small molecule antagonists of the estrogen related receptor signaling pathway with the pleiotropic PPARgamma coactivator (PGC) from Tox21 10K library - cell viability counter screen (AID 1224840; active means well fitted cell-killing curve with a large enough effect in the repeat runs, not every such curve was filed as active; further: nearly all actives have a fitted effect of over 40% in size). The gist of the method:
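Compounds in DMSO, alongside positive and negative controls, were pinned onto PGC/ERR cells (2,000 per well). Exposure lasted 17.5 hours at 37 C, followed by a 30-minute CellTiter-Fluor incubation and fluorescence reading.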
In general terms: Quantitative high-throughput screening tests each substance at several concentrations.

In assay [4] the target is Thyrotropin receptor (Homo sapiens) (UniProt P16473). Put plainly: qHTS assay to identify small molecule agonists of the thyroid stimulating hormone receptor (TSHR) signaling pathway (AID 1224843; calls by dose curve; further: nearly all actives have a fitted effect of over 45% in size). The gist of the method: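 Screening of the Tox21 10K collection used HEK293 cells engineered with TSHR at 800 cells per well. After a 30-min room-temperature compound exposure, HTRF cAMP reagents were added and fluorescence recorded 1 h later.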

Assay [5] in a line: qHTS assay to identify small molecule agonists of the hypoxia (HIF-1) signaling pathway - cell viability counter screen (AID 1224844; calls by dose curve; further: nearly all actives have a fitted effect of over 50% in size). The gist of the method:
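Luminescent ATP content (CellTiter-Glo, 30 min, room temperature) served as the viability measure in HRE-bla ME-180 cells exposed to compounds for 17 hrs in low-serum medium (0.5% dialyzed FBS).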

Assay [6] can be described thus: qHTS assay to identify small molecule agonists of the hypoxia (HIF-1) signaling pathway (AID 1224846; active means well fitted activation curve with a large enough effect in the signal ratio in the repeat runs, not every such curve was filed as active; the % refers to the signal ratio). The method in brief:
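Measured by blue/green FRET after loading CCF4-AM: beta-lactamase expressed from a hypoxia response element in ME-180 cells. Test agents were delivered in DMSO and left 17 hrs; cells had been plated 5 hrs earlier in low-serum (0.5% dialyzed FBS) medium.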

A short description of assay [7]: qHTS assay to identify small molecule agonists of H2AX - cell viability counter screen (AID 1224847; calls by dose curve; further: top concentration of the series differs between compounds; nearly all actives have a fitted effect of over 30% in size). The gist of the method:
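Cytotoxicity counter screen in wild-type CHO-K1 cells: a 3 hr compound treatment at 37C across 15 concentrations, followed by CellTiter-Glo luminescence to gauge viable cells.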

Assay [8] in a line: qHTS RealTime-Glo MT Cell Viability Assay in HepG2 cells - 24 hour (AID 1224867). Further: nearly all actives have a fitted effect of over 50% in size. The gist of the method: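 Real-time, nonlytic viability: 600 HepG2 cells/well mixed with NanoLuc enzyme plus prosubstrate; 5 h settle, compound (DMSO) added by pintool; luminescence monitored over 40 h at 37 C.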
Assay [9] is described as follows: qHTS RealTime-Glo MT Cell Viability Assay in HEK293 cells - 32 hour (AID 1224868). Further: top concentration of the series differs between compounds; nearly all actives have a fitted effect of over 50% in size. The method in brief:
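Cells + reagent dispensed (600 cells/well, HEK293) → 5 h at 37 C/5% CO2 → 23 nL compound in DMSO pinned → 40 h at 37 C → luminescence read at 0, 8, 16, 24, 32, 40 h.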

The nature of assay [10]: A CellTox Green Cytotoxicity Assay to monitor cytotoxicity in HEK293 cells - 0 hour (AID 1224869). Further: nearly all actives have a fitted effect of over 50% in size. The method in brief:
(§1)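 Each value comes from one timepoint of a single continuous run in which HEK293 cells with CellTox Green were exposed to compound for up to 40 h at 37 C, dye fluorescence rising with cell death.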

Assay [11] can be described thus: qHTS RealTime-Glo MT Cell Viability Assay in HepG2 cells - 40 hour (AID 1224870). Further: nearly all actives have a fitted effect of over 50% in size. The gist of the method: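 Real-time viability: cells seeded at 600 per well together with NanoLuc and cell-permeant prosubstrate, compounds added after 5 h incubation. Luminescence tracked at 0, 8, 16, 24, 32 and 40 h of exposure.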
Assay [12] is described as follows: A CellTox Green Cytotoxicity Assay to monitor cytotoxicity in HEK293 cells - 40 hour (AID 1224871). Further: nearly all actives have a fitted effect of over 45% in size. The gist of the method:
as §1

Assay [13] in a line: qHTS assay to identify small molecule agonists of the estrogen related receptor signaling pathway with the pleiotropic PPARgamma coactivator (PGC) from Tox21 10K library (AID 1224842). Further: nearly all actives have a fitted effect of over 15% in size. The method in brief: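 Luminescence from One-Glo (30 min, room temperature) measured after PGC/ERR cells had 18 h at 37 C with pinned compound (23 nL in DMSO). Cells had been seeded at 2,000 per well and pre-incubated 6 h.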

Assay [14] can be described thus: qHTS assay to identify small molecule agonists of H2AX (AID 1224845; active means well fitted activation curve with a large enough effect in the signal ratio in the repeat runs, not every such curve was filed as active; the % refers to the signal ratio). The gist of the method:
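Phospho-H2AX Ser139 measured by HTRF (ex 320 nm; em 665 and 620 nm) after 24 hr antibody incubation. Compounds, 15 concentrations, 0.76% DMSO, were applied to CHO-K1 cells for 3hr at 37C before lysis.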

Assay [15] can be described thus: qHTS assay to identify small molecule agonists of the estrogen related receptor (ERR) signaling pathway from Tox21 library (AID 1224849; calls by dose curve; further: nearly all actives have a fitted effect of over 15% in size). The note with it: ERR reporter cell line, ONE-Glo luciferase, 18 h; at 92.4 µM (top of the series) unless noted. The gist of the method:
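We plated ERR reporter cells, waited 6 h, added compounds in DMSO by pin tool and incubated them 18 h at 37 C. ONE-Glo was then added and luminescence read after 30 min.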

Assay [16] can be described thus: qHTS assay to identify small molecule agonists of the constitutive androstane receptor (CAR) signaling pathway - cell viability counter screen (AID 1224836). Further: nearly all actives have a fitted effect of over 45% in size. The method in brief: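 Cells were seeded and incubated 4 hrs. Compounds were added across 15 concentrations together with PK11195 at 0.75 uM final. Plates were incubated 23 hrs at 37 C. CellTiter-Fluor was added and fluorescence measured.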

The target of assay [17] is Nuclear receptor subfamily 1 group I member 3 (Homo sapiens) (UniProt Q14994). Put plainly: qHTS assay to identify small molecule antagonists of the constitutive androstane receptor (CAR) signaling pathway (AID 1224838).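 Further: HepG2 cells stably expressing hCAR with CYP2B6 luciferase reporter stimulated by CITCO; nearly all actives have a fitted effect of over 40% in size.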 The method in brief: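 Quantitative HTS in double-stable HepG2-CYP2B6-hCAR cells. After 4 h plating, cells get compound (15 concentrations) and CITCO at 50 nM final, incubate 24 h at 37 C, then ONE-Glo luminescence is read.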

For assay [18] the target is unchanged. Put plainly: qHTS assay to identify small molecule agonists of the constitutive androstane receptor (CAR) signaling pathway (AID 1224839). Further: nearly all actives have a fitted effect of over 15% in size. Further: potency means the concentration at half of the fitted maximal effect.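 On activation: HepG2 cells stably carrying human CAR and a CYP2B6 luciferase reporter.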 The gist of the method: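 Cells were plated and incubated 4 hrs, then dosed with compounds at 15 concentrations. PK11195 was added to 0.75 uM final. After 24 hrs at 37 C, luciferase luminescence was measured.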
A short description of assay [19]: qHTS assay to identify small molecule antagonists of the estrogen related receptor signaling pathway with the pleiotropic PPARgamma coactivator (PGC) from Tox21 10K library (AID 1224841; call rule not given here). The gist of the method: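 Compound exposure ran 18 hours at 37 C in PGC/ERR cells (2,000/well) that had first rested 6 hours in a 37 C/5% CO2 incubator. Luciferase activity was then detected with One-Glo after a 30-minute room-temperature step.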

Assay [20] in a line: qHTS assay to identify small molecule antagonists of the estrogen related receptor (ERR) signaling pathway from Tox21 library (AID 1224848). Further: nearly all actives have a fitted effect of over 50% in size. The method in brief:
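Antagonist-mode screen of the Tox21 10K library in an NTP-provided ERR reporter cell line; 18 h compound exposure at 37 C, luminescence measured with ONE-Glo.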

The record followed here is PubChem BioAssay (Tox21).

Molecules are shown by their SMILES. Values without a mark were called inactive. Results filed as inconclusive are left out. The source made the active and inactive calls. Unless noted, the call rests on the fitted dose curve; in most records, active means well fitted curve in the direction sought with a large enough effect in the repeat runs; inconclusive means weak or mixed curves; inactive means no such curve, though single readings can be large; an effect the other way counts as inactive or inconclusive.
On the % scale 0 is the no-effect control and ±100 the full control effect.

Chain of Nuclear receptor subfamily 1 group I member 3 (Homo sapiens) (Q14994 whole entry, looked up): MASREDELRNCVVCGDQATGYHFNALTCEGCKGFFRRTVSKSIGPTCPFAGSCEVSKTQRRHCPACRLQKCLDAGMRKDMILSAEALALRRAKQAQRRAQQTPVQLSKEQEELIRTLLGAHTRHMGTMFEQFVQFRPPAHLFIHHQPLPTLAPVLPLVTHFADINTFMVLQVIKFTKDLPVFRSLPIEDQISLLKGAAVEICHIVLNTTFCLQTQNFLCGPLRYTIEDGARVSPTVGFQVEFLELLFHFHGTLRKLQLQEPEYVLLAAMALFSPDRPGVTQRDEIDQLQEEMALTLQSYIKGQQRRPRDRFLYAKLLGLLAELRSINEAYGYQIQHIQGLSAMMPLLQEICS
Chain of Luciferin 4-monooxygenase (Photinus pyralis) (P08659 whole entry, looked up): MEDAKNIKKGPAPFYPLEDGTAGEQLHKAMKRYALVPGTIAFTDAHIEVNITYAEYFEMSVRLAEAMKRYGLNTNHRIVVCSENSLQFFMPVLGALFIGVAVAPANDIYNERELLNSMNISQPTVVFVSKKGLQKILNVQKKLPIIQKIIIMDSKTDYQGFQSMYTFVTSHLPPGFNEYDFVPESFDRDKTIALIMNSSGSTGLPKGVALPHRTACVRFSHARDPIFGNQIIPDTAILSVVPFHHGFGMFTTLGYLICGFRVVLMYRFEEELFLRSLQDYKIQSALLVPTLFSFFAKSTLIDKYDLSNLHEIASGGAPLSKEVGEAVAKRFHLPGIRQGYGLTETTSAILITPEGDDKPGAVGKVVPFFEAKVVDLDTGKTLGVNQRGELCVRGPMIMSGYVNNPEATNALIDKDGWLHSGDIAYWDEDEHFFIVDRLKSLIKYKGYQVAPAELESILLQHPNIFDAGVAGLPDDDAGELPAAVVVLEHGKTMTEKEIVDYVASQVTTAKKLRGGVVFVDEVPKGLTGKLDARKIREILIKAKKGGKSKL
Chain of Thyrotropin receptor (Homo sapiens) (P16473 whole entry, looked up): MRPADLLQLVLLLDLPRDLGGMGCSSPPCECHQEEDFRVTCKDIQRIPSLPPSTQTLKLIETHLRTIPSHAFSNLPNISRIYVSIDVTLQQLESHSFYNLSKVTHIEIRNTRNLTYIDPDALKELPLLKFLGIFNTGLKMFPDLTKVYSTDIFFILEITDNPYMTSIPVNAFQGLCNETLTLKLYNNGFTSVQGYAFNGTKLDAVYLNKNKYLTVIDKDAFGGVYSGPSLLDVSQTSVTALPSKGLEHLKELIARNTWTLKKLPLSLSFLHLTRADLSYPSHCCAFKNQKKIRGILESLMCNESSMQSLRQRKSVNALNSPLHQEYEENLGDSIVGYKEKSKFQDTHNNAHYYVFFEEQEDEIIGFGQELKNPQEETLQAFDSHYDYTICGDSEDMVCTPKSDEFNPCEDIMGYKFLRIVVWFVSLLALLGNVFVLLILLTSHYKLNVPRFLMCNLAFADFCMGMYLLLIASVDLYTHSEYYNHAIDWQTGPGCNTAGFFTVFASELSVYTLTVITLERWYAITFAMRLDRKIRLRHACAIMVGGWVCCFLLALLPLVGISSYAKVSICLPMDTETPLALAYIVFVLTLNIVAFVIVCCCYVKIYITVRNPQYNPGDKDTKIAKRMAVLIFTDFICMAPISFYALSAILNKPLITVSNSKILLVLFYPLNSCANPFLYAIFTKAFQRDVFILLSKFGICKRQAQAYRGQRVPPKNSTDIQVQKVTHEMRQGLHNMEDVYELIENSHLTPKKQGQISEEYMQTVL

For `O=C(O)C(Br)CBr` (stereo unspecified), the Potency result in [1], in assay [2], in [3], in [4], in [5] and in [7] was “inactive” throughout. For the same compound, the Potency result in assay [8], in [9], in [10], in assay [11] and in [12] was “inactive” each time. Moreover, the outcome in [6] was inactive.
Consider `[O]=[Cd]`, for which the Potency result in assay [1], in assay [2], in assay [3], in assay [4], in assay [5] and in [14] was “inactive” each time. Also, the Potency entry in assay [7], in [8], in assay [9], in assay [10], in [11] and in assay [12] was “inactive” in each case. Further, the compound was called inactive in assay [13] and in [6]. In addition, in assay [15], the activity change, positive = activation is -14%.
`O=[N+]([O-])c1ccc2c3c(cccc13)CC2`: the Potency entry in assay [1], in [2], in assay [3], in [4], in assay [5] and in [7] was “inactive” each time. Besides, the Potency entry in assay [8], in assay [9], in assay [10], in assay [11] and in assay [12] was “inactive” each time. Besides, in assay [6], the result was inactive.
On to `COP(=S)(OC)Oc1c(Cl)cc(C)cc1Cl`, for which the Potency entry in [16], in assay [2], in [17], in assay [3], in [19] and in [5] was “inactive” each time. Further, the Potency entry in [14], in [7], in assay [20], in assay [8], in [9] and in assay [10] was “inactive” throughout. Also, the Potency entry in assay [11] and in assay [12] was “inactive” each time. Besides, the Potency in assay [18] is 27.3 µM (active). The compound was called inactive in assay [13] and in assay [6]. Further, the activity change, positive = activation in [15] is 0.872%.
As to `CCN(CC)CCOC(=O)C(C)(c1ccccc1)c1ccccc1`, the Potency entry in [1], in assay [17], in assay [3], in assay [19], in assay [5] and in [14] was “inactive” each time. Also, the Potency entry in assay [7], in assay [20], in assay [8], in assay [9], in assay [10] and in [11] was “inactive” throughout. The Potency result in [12] was “inactive”. Further, the compound was classed as inactive in assay [13] and in assay [6]. The activity change, positive = activation in assay [15] was 0.519% [at 42.5 µM].
On to `CCOP(=S)(OCC)Oc1nc(Cl)n(C(C)C)n1`, for which the Potency result in assay [16], in assay [3], in assay [4], in assay [5], in assay [14] and in assay [7] was “inactive” in each case. The Potency entry in assay [8], in [10], in assay [11] and in assay [12] was “inactive” throughout. The outcome in assay [6] was inactive.
In the case of `CCOP(=S)(OCC)Oc1ncn(-c2ccccc2)n1`, the Potency entry in [2], in assay [17], in [3], in assay [5], in assay [14] and in [8] was “inactive” each time. Besides, the Potency result in [10] and in assay [11] was “inactive” throughout. For the same compound, the Potency in assay [18] was 30.6 µM (active). For the same compound, the compound was called inactive in [6].
Regarding `BrCCCCCCBr`, the Potency result in [16], in assay [2], in assay [17], in assay [3], in assay [5] and in assay [7] was “inactive” throughout. The Potency entry in [8], in assay [10], in assay [11] and in [12] was “inactive” in each case. In assay [6], the compound was called inactive.
Consider `O=C(Cc1ccccc1)OCc1ccccc1`, for which the Potency in assay [1] is 20.2 µM (active). Further, the Potency entry in assay [17], in assay [18], in [3], in assay [4], in assay [5] and in assay [14] was “inactive” each time. Besides, the Potency entry in assay [7], in assay [8], in assay [10] and in assay [11] was “inactive” throughout.
